From ChEMBL document CHEMBL1961873, “Compounds: GSK PKIS; Assays: Nanosyn kinase panel” (2012)

Legend:
[1] = molecular target: RAC-alpha serine/threonine-protein kinase (Homo sapiens) (UniProt P31749); conditions: at 0.1 µM
[2] = molecular target: RAC-alpha serine/threonine-protein kinase (Homo sapiens) (UniProt P31749); conditions: at 1 µM
[3] = molecular target: RAC-beta serine/threonine-protein kinase (Homo sapiens) (UniProt P31751); conditions: at 0.1 µM
[4] = molecular target: RAC-beta serine/threonine-protein kinase (Homo sapiens) (UniProt P31751); conditions: at 1 µM
[5] = molecular target: RAC-gamma serine/threonine-protein kinase (Homo sapiens) (UniProt Q9Y243); conditions: at 0.1 µM
[6] = molecular target: RAC-gamma serine/threonine-protein kinase (Homo sapiens) (UniProt Q9Y243); conditions: at 1 µM
[7] = molecular target: G protein-coupled receptor kinase 6 (Homo sapiens) (UniProt P43250); conditions: at 0.1 µM
[8] = molecular target: G protein-coupled receptor kinase 6 (Homo sapiens) (UniProt P43250); conditions: at 1 µM
[9] = molecular target: T1, Rhodopsin kinase GRK7 (Homo sapiens) (UniProt Q8WTQ7); conditions: at 0.1 µM
T1 sequence (whole entry): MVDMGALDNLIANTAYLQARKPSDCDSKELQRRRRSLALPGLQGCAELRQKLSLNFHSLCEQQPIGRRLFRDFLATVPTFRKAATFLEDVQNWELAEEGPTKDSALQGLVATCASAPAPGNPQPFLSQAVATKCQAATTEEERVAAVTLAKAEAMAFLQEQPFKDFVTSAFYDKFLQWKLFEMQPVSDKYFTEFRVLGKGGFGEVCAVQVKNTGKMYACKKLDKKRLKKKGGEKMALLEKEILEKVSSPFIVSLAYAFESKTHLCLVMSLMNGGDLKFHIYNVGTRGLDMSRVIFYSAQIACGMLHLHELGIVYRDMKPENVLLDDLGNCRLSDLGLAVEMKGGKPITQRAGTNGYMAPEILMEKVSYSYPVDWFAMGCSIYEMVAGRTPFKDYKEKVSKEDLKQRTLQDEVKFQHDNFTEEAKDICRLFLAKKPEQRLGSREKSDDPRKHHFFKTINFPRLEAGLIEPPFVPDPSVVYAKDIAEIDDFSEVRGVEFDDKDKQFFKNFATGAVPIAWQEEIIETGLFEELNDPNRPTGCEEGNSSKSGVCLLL

[10] = molecular target: T1, Rhodopsin kinase GRK7 (Homo sapiens); conditions: at 1 µM
[11] = molecular target: Serine/threonine-protein kinase MRCK alpha (Homo sapiens) (UniProt Q5VT25); conditions: at 0.1 µM
[12] = molecular target: Serine/threonine-protein kinase MRCK alpha (Homo sapiens) (UniProt Q5VT25); conditions: at 1 µM
[13] = molecular target: Serine/threonine-protein kinase MRCK beta (Homo sapiens) (UniProt Q9Y5S2); conditions: at 0.1 µM
[14] = molecular target: Serine/threonine-protein kinase MRCK beta (Homo sapiens) (UniProt Q9Y5S2); conditions: at 1 µM
[15] = molecular target: Ribosomal protein S6 kinase alpha-5 (Homo sapiens) (UniProt O75582); conditions: at 0.1 µM
[16] = molecular target: Ribosomal protein S6 kinase alpha-5 (Homo sapiens) (UniProt O75582); conditions: at 1 µM
[17] = molecular target: Ribosomal protein S6 kinase alpha-4 (Homo sapiens) (UniProt O75676); conditions: at 0.1 µM
[18] = molecular target: Ribosomal protein S6 kinase alpha-4 (Homo sapiens) (UniProt O75676); conditions: at 1 µM
[19] = molecular target: Ribosomal protein S6 kinase beta-1 (Homo sapiens) (UniProt P23443); conditions: at 0.1 µM
[20] = molecular target: Ribosomal protein S6 kinase beta-1 (Homo sapiens) (UniProt P23443); conditions: at 1 µM

Sequence of RAC-gamma serine/threonine-protein kinase (Homo sapiens) (Q9Y243 whole entry): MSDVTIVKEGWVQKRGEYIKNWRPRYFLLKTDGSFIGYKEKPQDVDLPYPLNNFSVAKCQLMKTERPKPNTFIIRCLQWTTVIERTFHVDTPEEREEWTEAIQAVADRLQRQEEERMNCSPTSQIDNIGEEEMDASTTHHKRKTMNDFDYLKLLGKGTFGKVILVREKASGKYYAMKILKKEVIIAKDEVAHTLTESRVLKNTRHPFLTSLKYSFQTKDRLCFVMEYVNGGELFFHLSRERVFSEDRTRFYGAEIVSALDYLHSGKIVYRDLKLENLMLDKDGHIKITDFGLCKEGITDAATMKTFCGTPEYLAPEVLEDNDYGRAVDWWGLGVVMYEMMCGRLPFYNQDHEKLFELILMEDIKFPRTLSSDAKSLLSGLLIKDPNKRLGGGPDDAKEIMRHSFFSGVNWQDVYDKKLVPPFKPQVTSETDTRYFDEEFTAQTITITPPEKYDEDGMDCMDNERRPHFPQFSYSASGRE
Sequence of Serine/threonine-protein kinase MRCK alpha (Homo sapiens) (Q5VT25 whole entry): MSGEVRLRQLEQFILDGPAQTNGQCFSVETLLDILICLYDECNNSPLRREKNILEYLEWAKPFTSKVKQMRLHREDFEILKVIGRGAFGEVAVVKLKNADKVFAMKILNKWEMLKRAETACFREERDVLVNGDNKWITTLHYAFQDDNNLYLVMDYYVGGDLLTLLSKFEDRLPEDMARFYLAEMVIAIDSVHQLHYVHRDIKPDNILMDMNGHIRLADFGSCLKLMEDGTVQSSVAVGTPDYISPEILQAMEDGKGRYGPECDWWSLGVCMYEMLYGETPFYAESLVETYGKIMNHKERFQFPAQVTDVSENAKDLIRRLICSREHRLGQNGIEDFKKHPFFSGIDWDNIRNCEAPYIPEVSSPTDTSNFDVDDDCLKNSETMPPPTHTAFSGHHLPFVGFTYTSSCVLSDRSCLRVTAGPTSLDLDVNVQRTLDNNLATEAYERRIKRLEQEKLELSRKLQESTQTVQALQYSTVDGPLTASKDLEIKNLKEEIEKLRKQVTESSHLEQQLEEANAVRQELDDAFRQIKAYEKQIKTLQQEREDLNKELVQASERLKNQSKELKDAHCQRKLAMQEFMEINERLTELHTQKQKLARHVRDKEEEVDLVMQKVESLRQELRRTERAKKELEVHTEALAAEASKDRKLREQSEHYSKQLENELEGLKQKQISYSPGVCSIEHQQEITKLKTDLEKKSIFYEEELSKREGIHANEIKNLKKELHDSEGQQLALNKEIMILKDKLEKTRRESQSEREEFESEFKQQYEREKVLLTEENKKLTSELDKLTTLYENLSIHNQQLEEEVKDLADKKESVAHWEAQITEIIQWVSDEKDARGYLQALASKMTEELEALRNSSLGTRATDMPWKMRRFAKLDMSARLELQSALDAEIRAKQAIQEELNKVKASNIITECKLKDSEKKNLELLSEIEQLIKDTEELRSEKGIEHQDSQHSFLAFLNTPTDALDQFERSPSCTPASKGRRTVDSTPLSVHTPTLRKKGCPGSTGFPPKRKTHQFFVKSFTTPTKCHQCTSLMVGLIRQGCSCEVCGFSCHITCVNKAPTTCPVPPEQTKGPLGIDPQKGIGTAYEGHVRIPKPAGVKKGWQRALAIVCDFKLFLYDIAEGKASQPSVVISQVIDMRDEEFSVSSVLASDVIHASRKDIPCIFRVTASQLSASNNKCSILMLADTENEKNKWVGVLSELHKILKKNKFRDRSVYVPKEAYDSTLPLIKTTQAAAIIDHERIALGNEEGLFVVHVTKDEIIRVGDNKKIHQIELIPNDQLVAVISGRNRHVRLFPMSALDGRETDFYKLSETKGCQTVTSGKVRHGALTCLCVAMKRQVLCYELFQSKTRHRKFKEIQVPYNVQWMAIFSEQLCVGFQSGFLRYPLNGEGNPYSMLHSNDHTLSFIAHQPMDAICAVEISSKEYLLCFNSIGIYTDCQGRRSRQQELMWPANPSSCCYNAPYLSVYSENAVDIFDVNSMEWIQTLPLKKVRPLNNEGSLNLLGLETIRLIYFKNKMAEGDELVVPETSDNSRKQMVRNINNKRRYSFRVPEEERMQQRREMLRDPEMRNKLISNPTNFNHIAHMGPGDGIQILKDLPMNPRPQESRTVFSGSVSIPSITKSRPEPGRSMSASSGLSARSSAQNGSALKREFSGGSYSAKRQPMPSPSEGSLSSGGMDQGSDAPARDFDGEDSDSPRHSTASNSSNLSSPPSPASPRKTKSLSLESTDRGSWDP
Sequence of Ribosomal protein S6 kinase alpha-5 (Homo sapiens) (O75582 whole entry, looked up): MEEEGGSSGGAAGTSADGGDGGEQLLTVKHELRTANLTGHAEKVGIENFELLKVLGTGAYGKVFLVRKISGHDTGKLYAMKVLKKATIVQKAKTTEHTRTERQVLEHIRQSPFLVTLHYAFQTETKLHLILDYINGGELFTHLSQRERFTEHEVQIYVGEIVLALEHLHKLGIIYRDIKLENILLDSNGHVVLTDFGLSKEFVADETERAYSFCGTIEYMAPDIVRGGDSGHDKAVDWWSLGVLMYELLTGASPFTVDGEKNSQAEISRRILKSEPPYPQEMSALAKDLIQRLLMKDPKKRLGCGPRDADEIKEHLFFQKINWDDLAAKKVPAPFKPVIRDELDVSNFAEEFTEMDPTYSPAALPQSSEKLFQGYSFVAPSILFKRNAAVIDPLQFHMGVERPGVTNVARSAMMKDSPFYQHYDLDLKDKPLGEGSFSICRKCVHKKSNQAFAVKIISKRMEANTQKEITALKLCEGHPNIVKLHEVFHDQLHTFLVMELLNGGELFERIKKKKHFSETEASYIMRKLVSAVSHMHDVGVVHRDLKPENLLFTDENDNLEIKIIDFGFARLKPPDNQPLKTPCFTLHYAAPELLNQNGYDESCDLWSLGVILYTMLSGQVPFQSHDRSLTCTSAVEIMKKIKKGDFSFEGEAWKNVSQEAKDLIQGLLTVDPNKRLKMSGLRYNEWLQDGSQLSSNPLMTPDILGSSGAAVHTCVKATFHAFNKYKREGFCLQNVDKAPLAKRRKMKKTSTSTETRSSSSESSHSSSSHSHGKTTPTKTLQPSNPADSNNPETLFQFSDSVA
Sequence of Ribosomal protein S6 kinase alpha-4 (Homo sapiens) (O75676 whole entry, looked up): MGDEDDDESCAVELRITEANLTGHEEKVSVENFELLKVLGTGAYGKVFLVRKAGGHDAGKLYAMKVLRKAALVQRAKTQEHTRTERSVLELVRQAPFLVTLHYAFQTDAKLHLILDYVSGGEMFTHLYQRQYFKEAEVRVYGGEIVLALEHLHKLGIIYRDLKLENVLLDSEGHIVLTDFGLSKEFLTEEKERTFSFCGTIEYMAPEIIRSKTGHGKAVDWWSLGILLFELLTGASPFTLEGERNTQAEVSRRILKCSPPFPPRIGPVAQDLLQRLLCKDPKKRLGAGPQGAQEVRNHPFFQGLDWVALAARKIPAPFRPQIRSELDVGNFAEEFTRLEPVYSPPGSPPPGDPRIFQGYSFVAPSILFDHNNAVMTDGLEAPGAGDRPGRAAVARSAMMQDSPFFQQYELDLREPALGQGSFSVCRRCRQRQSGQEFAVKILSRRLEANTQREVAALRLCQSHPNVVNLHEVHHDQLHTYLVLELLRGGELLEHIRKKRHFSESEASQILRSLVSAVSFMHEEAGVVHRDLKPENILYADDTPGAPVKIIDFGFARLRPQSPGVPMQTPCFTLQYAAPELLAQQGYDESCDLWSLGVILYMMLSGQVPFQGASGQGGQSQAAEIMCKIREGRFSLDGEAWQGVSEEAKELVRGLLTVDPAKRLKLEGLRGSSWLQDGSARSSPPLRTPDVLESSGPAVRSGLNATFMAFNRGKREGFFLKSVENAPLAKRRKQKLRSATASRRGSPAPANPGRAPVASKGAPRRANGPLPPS
Sequence of G protein-coupled receptor kinase 6 (Homo sapiens) (P43250 whole entry, looked up): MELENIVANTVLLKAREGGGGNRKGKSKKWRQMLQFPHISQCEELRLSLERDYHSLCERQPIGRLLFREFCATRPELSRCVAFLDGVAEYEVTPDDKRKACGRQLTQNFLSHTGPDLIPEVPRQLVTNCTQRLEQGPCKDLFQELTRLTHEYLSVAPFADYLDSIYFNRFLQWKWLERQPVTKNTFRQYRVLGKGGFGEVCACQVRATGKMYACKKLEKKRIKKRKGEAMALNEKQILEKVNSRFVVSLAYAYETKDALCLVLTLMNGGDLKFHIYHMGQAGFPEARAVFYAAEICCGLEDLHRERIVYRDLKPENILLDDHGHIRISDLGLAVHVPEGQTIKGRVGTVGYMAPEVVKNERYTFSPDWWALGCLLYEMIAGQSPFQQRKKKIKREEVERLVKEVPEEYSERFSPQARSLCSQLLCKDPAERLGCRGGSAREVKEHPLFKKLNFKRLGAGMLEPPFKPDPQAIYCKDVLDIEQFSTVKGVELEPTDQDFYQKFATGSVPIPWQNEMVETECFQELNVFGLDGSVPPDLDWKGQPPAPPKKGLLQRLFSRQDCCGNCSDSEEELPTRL
Sequence of RAC-alpha serine/threonine-protein kinase (Homo sapiens) (P31749 whole entry): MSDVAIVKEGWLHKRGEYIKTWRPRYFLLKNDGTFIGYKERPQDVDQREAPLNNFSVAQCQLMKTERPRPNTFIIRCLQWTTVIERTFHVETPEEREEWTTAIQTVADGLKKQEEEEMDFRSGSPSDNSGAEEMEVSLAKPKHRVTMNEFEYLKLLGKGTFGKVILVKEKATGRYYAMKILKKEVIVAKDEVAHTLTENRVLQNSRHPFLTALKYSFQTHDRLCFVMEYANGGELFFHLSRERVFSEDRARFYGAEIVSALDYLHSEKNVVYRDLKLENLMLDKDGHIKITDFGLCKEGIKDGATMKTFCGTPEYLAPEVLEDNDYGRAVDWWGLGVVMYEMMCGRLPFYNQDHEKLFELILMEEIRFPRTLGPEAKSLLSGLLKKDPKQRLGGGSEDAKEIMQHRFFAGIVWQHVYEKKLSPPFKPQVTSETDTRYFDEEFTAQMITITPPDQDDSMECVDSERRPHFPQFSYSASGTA

Structure (SMILES)	inhibition [1]	inhibition [2]	inhibition [3]	inhibition [4]	inhibition [5]	inhibition [6]	inhibition [7]	inhibition [8]	inhibition [9]	inhibition [10]	inhibition [11]	inhibition [12]	inhibition [13]	inhibition [14]	inhibition [15]	inhibition [16]	inhibition [17]	inhibition [18]	inhibition [19]	inhibition [20]
Cc1cccc(-c2n[nH]cc2-c2ccc3ncccc3n2)n1	-0.73%	0.02%	0.56%	-0.22%	2.42%	2.13%	0.46%	3.16%	-0.51%	5.08%	0.34%	0.69%	0.87%	1.36%	0.79%	0.35%	1.84%	0.64%	0.55%	-0.68%
CS(=O)(=O)CCN(CC#N)Cc1ccc(-c2ccc3ncnc(Nc4ccc(OCc5cccc(F)c5)c(Cl)c4)c3c2)o1	-1.63%	-3.32%	-3.4%	-2.91%	-3.18%	-0.79%	0.99%	3.25%	6.9%	2.37%	-0.15%	-1.53%	-0.05%	-0.09%	0.54%	-1.33%	1.06%	1.76%	0.1%	0.27%
Cc1nnc(-c2ccc(C)c(-c3ccc(C(=O)Nc4cccc(C#N)c4)cc3)c2)o1	0.44%	0.29%	0.76%	0.57%	1.16%	1.22%	2.81%	3.91%	2.5%	7.22%	0.21%	2.76%	-0.92%	-0.91%	1.21%	1.62%	0.19%	2.28%	1.45%	1.91%
COc1cc2ncn(-c3cc(OCc4ccccc4C(F)(F)F)c(C(N)=O)s3)c2cc1OC	-2.43%	-2.44%	-2.6%	-2.54%	-3.14%	-1.66%	0.88%	0.91%	9.69%	6.72%	-5.9%	-3.27%	-0.23%	-0.14%	1.71%	1.02%	2.52%	5.14%	1.44%	3.22%
CC1=C(C(=O)Nc2ccc3[nH]ncc3c2)C(c2ccc(Cl)c(Cl)c2)CC(=O)N1 (stereo not given)	-0.08%	1.46%	1.11%	1.63%	0.95%	2.81%	4.25%	7.35%	-1.63%	-5.21%	1.51%	20.1%	5.81%	35%	10.3%	46.4%	7.4%	39.1%	3.83%	25.2%
CCCN1CCC=C(c2ccc(Nc3nc(Nc4ccccc4C(N)=O)c4cc[nH]c4n3)c(C)c2)C1	0.97%	1.22%	1.3%	1.5%	-0.2%	5.51%	6.79%	31.4%	11.2%	20.5%	5.2%	9.75%	0.66%	4.44%	4.46%	6.4%	1.37%	5.28%	0.98%	6.39%
N#Cc1c(NC(=O)c2cccc3ccccc23)sc2c1CCCC2	0.5%	0.48%	1.74%	2.41%	1.33%	1.85%	3.58%	3.47%	2.52%	6.83%	-0.22%	-0.12%	0.93%	1.57%	7.78%	6.93%	1.95%	2.56%	1.14%	2.63%
c1cnn2ncc(-c3ccnc(Nc4ccc5c(c4)OCCO5)n3)c2c1	0.86%	0.95%	2.29%	1.47%	1.09%	2.1%	7.21%	4.01%	4.35%	2.89%	-0.46%	0.87%	1.21%	1.8%	4.5%	6.82%	2.97%	6.51%	1.67%	5.63%
Fc1cccc(COc2ccc(Nc3ncnc4cc(-c5ccc[nH]5)sc34)cc2Cl)c1	-3.51%	-3.04%	-2.34%	-1.49%	-3.34%	-3.78%	5%	2.64%	1.96%	13.6%	-0.43%	-1.14%	0.61%	0.75%	0.34%	0.11%	3.11%	4.08%	0.99%	1.05%
O=C1NC(=O)C(c2ccccc2Cl)=C1Nc1cccc(O)c1	0.96%	1.06%	1.74%	1.48%	0.92%	1.56%	1.82%	2.13%	1.36%	-6.28%	0.28%	-0.35%	1.4%	3.99%	2.66%	5.41%	1.39%	3.42%	1.47%	0.61%
CS(=O)(=O)CCNCc1nc(-c2ccc3ncnc(Nc4ccc(F)c(Cl)c4)c3c2)cs1	0.62%	-0.01%	0.07%	1.1%	1.52%	-0.89%	1.59%	3.85%	5.77%	-4.62%	1.82%	3.22%	-0.31%	-0.48%	1.46%	6.15%	1.32%	1.96%	-0.63%	1.77%
Nc1ncnc2occ(-c3ccc(NC(=O)Nc4cc(C(F)(F)F)cc(C(F)(F)F)c4)cc3)c12	-0.23%	0.58%	1.95%	2.09%	1.26%	1.13%	-2.78%	-6.02%	-0.71%	-8.6%	-0.38%	-1.97%	0.11%	1.52%	3.6%	25.2%	-0.06%	20.1%	17%	65.8%
Cc1ccc(C(=O)NC2CCCCC2)cc1-c1ccc(C(=O)NCC2CC2)cc1	0.04%	0.76%	1.52%	1.72%	2.01%	0.64%	-0.29%	-3.25%	2.64%	6.92%	1.04%	0.21%	1.37%	1.51%	2.76%	3.23%	1.19%	2.43%	-0.26%	0.99%
